Screening results from PubChem.
Only some compounds are listed: those with a hit (about 2.3% of all), similar ones and a draw of the others.
M1 PAM: human M1 muscarinic receptor positive allosteric modulators, primary screen, CHO-K1 cells, Fluo-8 calcium fluorescence, 1536-well; Muscarinic acetylcholine receptor M1 (Homo sapiens), P11229; CHO-K1 hM1, ACh EC20; 0% = ACh EC20, 100% = maximal ACh; activation, % at 3 µM; 360,000 compounds, 0.088% hits; AID 588819, 2011; in the data active = activation above about 19%, passing the limit was not always enough
Target sequence (P11229 whole entry, looked up): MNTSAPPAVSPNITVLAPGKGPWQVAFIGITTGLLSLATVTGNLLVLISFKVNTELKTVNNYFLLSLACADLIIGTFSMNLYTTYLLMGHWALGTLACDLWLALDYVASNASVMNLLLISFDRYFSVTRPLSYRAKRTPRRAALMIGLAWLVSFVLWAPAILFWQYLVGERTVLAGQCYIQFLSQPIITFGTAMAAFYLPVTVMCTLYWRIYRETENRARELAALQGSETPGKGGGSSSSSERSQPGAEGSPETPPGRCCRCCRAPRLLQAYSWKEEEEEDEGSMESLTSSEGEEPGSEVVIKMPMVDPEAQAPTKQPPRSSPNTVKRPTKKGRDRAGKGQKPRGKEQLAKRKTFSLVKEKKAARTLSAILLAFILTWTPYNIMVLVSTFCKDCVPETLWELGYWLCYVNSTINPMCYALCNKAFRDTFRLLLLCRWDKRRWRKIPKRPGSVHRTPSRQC
M1 PAM parental: nonselective calcium activators in parental CHO-K1 cells, primary screen, counter-screen for M1 PAM project, cell-based, Fluo-8 calcium fluorescence, full deck, 1536-well. ATP EC20; 0% at ATP EC20, 100% at ATP max. AID 602247, 2012. activation, % at 3 µM. 360,000 compounds, 0.02% hits;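 active = activation above the run cutoff, the mean activation of all test compounds plus 3 SD, cut at about 40% in these data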;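 also: peak over basal fluorescence ratio in a 140 s read after ATP addition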
M1 ag: human M1 muscarinic receptor agonists, primary screen, Fluo-8 calcium fluorescence, CHO-K1 cells, HTS | Muscarinic acetylcholine receptor M1 (Homo sapiens), P11229 | CHO-K1 hM1, agonist mode; 0% DMSO, 100% acetylcholine EC100 | activation, % at 3 µM | 360,000 compounds, 0.33% hits | AID 588814, 2011;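 active = activation above the run's mean compound activation plus 3 SD, cut at about 16% in these data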;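 also: peak over basal fluorescence ratio within a 140 s kinetic read after compound addition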
M1 antag: human M1 muscarinic receptor antagonists, primary screen, CHO-K1 cells, Fluo-8 calcium fluorescence, 1536-well. inhibition, % at 3 µM. CHO-K1 hM1, ACh EC80 antagonist. 360,000 compounds, 1.3% hits;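 active = percent inhibition above its own plate's cutoff, namely the mean of that plate's compound wells plus 3 SD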;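 also: peak over basal fluorescence ratio during 140 s after agonist addition; 0% = ACh EC80 plus DMSO and 100% = DMSO alone without agonist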
M1 ag parental: counter-screen for M1 agonists: effect in parental CHO-K1 cells. Fluo-8 calcium fluorescence; scaled to maximal ATP response, vehicle zero. activation, % at 3 µM. 360,000 compounds, 0.48% hits; in the data active = activation above about 15%;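 also: untransfected CHO-K1 host cells lacking M1 receptor as counterscreen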
CHO-K1 Ca antag: nonselective inhibitor or artifact in parental CHO-K1 cells | inhibition, % at 3 µM | ATP-induced calcium, Fluo-8 fluorescence | 360,000 compounds, 0.6% hits;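 active = inhibition above a per-plate cutoff, the plate's mean sample inhibition plus 3 SD, cut at about 24% in these data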;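 also: 0% = DMSO plus EC80 ATP and 100% = DMSO alone without ATP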
The depositor's hits bear a star.

For Cc1cccc(NC(=O)c2cc(-c3ccc(C)s3)nc3ccccc23)n1 the results were M1 PAM -12, M1 PAM parental 6, M1 ag -2, M1 antag 23*, M1 ag parental 4 and CHO-K1 Ca antag 13.
For COc1cccc(-n2c(=O)n(Cc3ccccc3)c(=O)c3[nH]cnc32)c1 the results were M1 PAM 3, M1 PAM parental 3, M1 ag -4, M1 antag -9, M1 ag parental 0 and CHO-K1 Ca antag 20.
COc1ccccc1C1c2[nH]c3ccccc3c2CCN1Cc1cnc(C)s1 (stereo unspecified) was read as M1 PAM -5, M1 PAM parental 21, M1 ag -15, M1 antag -1, M1 ag parental 1 and CHO-K1 Ca antag -5.
Screening CCN(CC)c1ccc2cc(-c3nc4ccccc4[nH]3)c(=O)oc2c1 returned M1 PAM -38, M1 PAM parental -14, M1 ag 279*, M1 antag 69*, M1 ag parental 80* and CHO-K1 Ca antag 8.
`O=C(CNC(=S)NC(=O)c1ccc(Cl)cc1)c1ccccc1` gave M1 PAM 32*, M1 PAM parental -2, M1 ag -5, M1 antag 3, M1 ag parental 0 and CHO-K1 Ca antag 1.
Screening COc1ccc(S(=O)(=O)N2CCc3ccccc32)cc1C(=O)OCc1nnc(-c2ccccc2)o1 returned M1 PAM 17, M1 PAM parental -2, M1 ag 0, M1 antag -10, M1 ag parental 0 and CHO-K1 Ca antag 6.
CCOC(=O)N1CCC(NCCNC(=O)c2ccco2)CC1 was read as M1 PAM -7, M1 PAM parental -6, M1 ag -2, M1 antag 21, M1 ag parental 0 and CHO-K1 Ca antag -3.
Screening CCOC(=O)C1(Cc2ccccc2C)CCCN(C(=O)c2ccc(C(C)=O)s2)C1 (stereo unspecified) returned M1 PAM -9, M1 PAM parental 11, M1 ag -2, M1 antag 8, M1 ag parental 5 and CHO-K1 Ca antag -4.
`Cc1ccc(NC(=S)Nc2ccc(Cl)c(Cl)c2)c(OC(F)F)c1` gave M1 PAM -14, M1 PAM parental -6, M1 ag -4, M1 antag 26, M1 ag parental 10 and CHO-K1 Ca antag 26*.
Screening Cc1cc(C)c(CN2CCN(CCCn3ccc(NC(=O)OCc4ccccc4)nc3=O)CC2)c(C)c1 returned M1 PAM -28, M1 PAM parental 30, M1 ag -4, M1 antag 42*, M1 ag parental 2 and CHO-K1 Ca antag -13.
Cc1cccc(C(=O)NCC(=O)OCC(=O)c2cc(C)n(CC3CCCO3)c2C)c1 (stereo unspecified) was read as M1 PAM 8, M1 PAM parental 8, M1 ag -9, M1 antag -3, M1 ag parental 17* and CHO-K1 Ca antag 5.
For NNC(=O)C(=O)Nc1ccc(Cl)c(Cl)c1 the results were M1 PAM 10, M1 PAM parental 4, M1 ag -2, M1 antag -23, M1 ag parental 1 and CHO-K1 Ca antag -5.
`CCOC(=O)NN1C(=O)c2ccccc2NC1c1ccc(N(C)C)cc1` (stereo unspecified) gave M1 PAM 6, M1 PAM parental 17, M1 ag 17*, M1 antag -7, M1 ag parental 1 and CHO-K1 Ca antag -7.
For CCc1ccc([C@@H]2C[C@H]3[C@@H](CN2S(=O)(=O)c2ccc(C)cc2)C(=O)C[C@@H](c2cccc(Cl)c2)N3S(=O)(=O)c2ccc(C)cc2)cc1 the results were M1 PAM 7, M1 PAM parental -15, M1 ag -2, M1 antag -9, M1 ag parental 0 and CHO-K1 Ca antag 6.
For CC(C)S(=O)(=O)N1CCCC(C(=O)c2cccc(Cl)c2)C1 (stereo unspecified) the results were M1 PAM 3, M1 PAM parental 4, M1 ag -12, M1 antag -6, M1 ag parental 1 and CHO-K1 Ca antag -7.
`O=C(c1nn(Cc2ccccc2)c(=O)c2ccccc12)N1CCN(C/C=C/c2ccccc2)CC1` gave M1 PAM -22, M1 PAM parental 19, M1 ag -5, M1 antag 95*, M1 ag parental 1 and CHO-K1 Ca antag 5.
